Several values for one entry are separate records, joined by “and”; a condition that tells them apart may be missing. Identical values can stand only once. Inconclusive results are not listed. A structure can be active in one record and inactive in another. Activity calls are given as the source filed them. Unless noted, calls come from the whole dose curve.
What was measured:
[1] = Nuclear factor erythroid 2-related factor 2/antioxidant responsive element (Nrf2/ARE) small molecule agonists: qHTS cell viability counter screen in human keratinocytes (AID 1919968; active = well fitted curve in the direction sought with a large enough effect in the repeat runs; an effect the other way counts as inactive or inconclusive; note: nearly all actives have a fitted effect of over 55% in size)
Procedure, shortened: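 HaCaT ARE reporter line, 1,500 cells/well; 5 h settle, 37 C/5% CO2; cpd in DMSO pinned; 23 h exposure; CellTiter-Fluor, 1 h; fluorescence.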

[2] = Nuclear factor erythroid 2-related factor 2/antioxidant responsive element (Nrf2/ARE) small molecule agonists: luciferase reporter gene qHTS assay in human keratinocytes (AID 1919969); note: nearly all actives have a fitted effect of over 35% in size; note: potency is the fitted concentration of half-maximal effect
[3] = target: Gonadotropin-releasing hormone receptor (Homo sapiens) (UniProt P30968); test: Human gonadotropin-releasing hormone receptor (GnRHR) small molecule agonists, calcium flux assay in GnRHR-HEK293 cells (AID 1920063); note: nearly all actives have a fitted effect of over 35% in size
Procedure, shortened: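 GnRHR-HEK293, 1500 cells/well, 18 h 37 C/5% CO2; Ca dye 1 h 37 C; cpd pinned (DMSO), agonist mode; kinetic FL 480/540, 3 min, 1 s reads; 15 conc, n=3.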

[4] = target: KiSS-1 receptor (Homo sapiens) (UniProt Q969F8); test: Human kisspeptin (KISS1R) small molecule agonists, calcium flux assay in KISS1R-HEK293 cells (AID 1920064; active = well fitted curve in the direction sought with a large enough effect in the repeat runs; an effect the other way counts as inactive or inconclusive)
Procedure, shortened: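 Stable human KISS1R HEK293 line; 18 h plating, 37 C/5% CO2; calcium dye 1 h 37 C; compound pin transfer; kinetic fluorescence Ex/Em 480/540, 3 min.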

[5] = G protein-coupled receptor (GPCR) small molecule agonists, calcium flux assay: HEK293 wild type cell line counter screen (AID 1920065)
Procedure, shortened: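 Kinetic fluorescence at Ex/Em 480/540, recorded every second over 3 min, served as the read-out after compound addition. Each compound was tested at 15 concentrations in triplicate on cells pre-loaded with calcium dye for 1 h.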

[6] = p53 small molecule agonists, cell-based qHTS assay with rat liver microsomes: qHTS cell viability counter screen (AID 1963580); note: nearly all actives have a fitted effect of over 45% in size
Procedure, shortened: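 Intracellular ATP, by CellTiter-Glo luminescence, defines viability. HCT-116 p53RE-bla cells, 4,000 per well, were compound-treated in the presence of rat liver microsomes and NADPH for 16 h at 37 C.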

[7] = p53 small molecule agonists, cell-based qHTS assay: qHTS cell viability counter screen (AID 1963581); note: nearly all actives have a fitted effect of over 45% in size
Procedure, shortened: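 HCT-116 p53RE-bla cells, 4,000/well, plated 5 h before compound pin transfer; 16 h at 37 C; bla substrate 2 h RT; then CellTiter-Glo, 30 min RT, luminescence.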

[8] = p53 small molecule agonists, cell-based qHTS assay (AID 1963582; active = well fitted activation curve with a large enough effect in the signal ratio in the repeat runs, not every such curve was filed as active; the % refers to the signal ratio; note: potency is the fitted concentration of half-maximal effect)
Procedure, shortened: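 Reporter line: p53RE-bla. Pre-incubation 5 h, 37 C, 5% CO2; compound (DMSO, pin tool) 16 h, 37 C; B/G FRET substrate 2 h RT; fluorescence intensity read.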

[9] = target: 5-hydroxytryptamine receptor 2A (Homo sapiens) (UniProt P28223); test: 5-hydroxytryptamine receptor 2A (HTR2A) small molecule antagonists, cell-based qHTS assay (AID 1963586); note: nearly all actives have a fitted effect of over 45% in size; note: potency is the fitted concentration of half-maximal effect
Procedure, shortened: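 Antagonist-mode intracellular calcium assay: DOI (4 nM) added after 5 min compound pre-incubation at room temperature to dye-loaded HTR2A-CHO cells. Fluorescence followed for 3 min, sampled every second.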

[10] = target: 5-hydroxytryptamine receptor 2A (Homo sapiens) (UniProt P28223); test: 5-hydroxytryptamine receptor 2A (HTR2A) small molecule agonists, cell-based qHTS assay (AID 1963587); note: nearly all actives have a fitted effect of over 30% in size; note: potency is the fitted concentration of half-maximal effect
Procedure, shortened: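 Kinetic calcium-flux fluorescence (2 min, 1 sec intervals) after compound addition in agonist mode. HTR2A-CHO cells were cultured 18 h, then dye-loaded 1 h at 37 C.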

[11] = target: Muscarinic acetylcholine receptor M1 (Homo sapiens) (UniProt P11229); test: Cholinergic receptor muscarinic 1 (CHRM1) small molecule antagonists, cell-based qHTS assay (AID 1963588); note: nearly all actives have a fitted effect of over 40% in size
Procedure, shortened: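 CHRM1-CHO calcium-flux assay, antagonist mode. Cells were seeded 18 h, dye-loaded 1 h at 37 C and given compound for 5 min at RT, then acetylcholine was added at 50nM. FDSS fluorescence was read 3 min; 15 concentrations, three runs.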

[12] = target: Muscarinic acetylcholine receptor M1 (Homo sapiens) (UniProt P11229); test: Cholinergic receptor muscarinic 1 (CHRM1) small molecule agonists, cell-based qHTS assay (AID 1963589); note: nearly all actives have a fitted effect of over 35% in size
Procedure, shortened: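 Human M1 in stable CHO line; 18 h plating, 1 h dye load 37 C; cpd added (agonist mode); Ca2+ fluorescence kinetic read, 1 s intervals; 15 conc, 3 runs.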

[13] = cAMP Responsive Elements (CRE) small molecule agonists, cell-based qHTS assay (AID 1963590)
Procedure, shortened: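 HEK 293T CRE-bla, 2,000 cells/well, 18 h preincubation 37 C/5% CO2; cpds (DMSO) pinned, 3 h; LiveBLAzer B/G FRET substrate, 2 h RT.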

[14] = cAMP Responsive Elements (CRE) small molecule antagonists, cell-based qHTS assay (AID 1963591; active = well fitted inhibition curve with a large enough effect in the signal ratio in the repeat runs, not every such curve was filed as active; the % refers to the signal ratio)
Procedure, shortened: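 Beta-lactamase reporter read by FRET substrate (LiveBLAzer B/G) after 2 h at room temperature. CRE-bla HEK293T cells had received compound plus 0.25 uM (final) NKH477 for 3 h at 37 °C.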

[15] = target: Beta-2 adrenergic receptor (Homo sapiens) (UniProt P07550); test: Adrenergic beta2 receptor (ADRB2) small molecule antagonists, cell-based qHTS assay (AID 1963592); note: nearly all actives have a fitted effect of over 50% in size; note: potency is the fitted concentration of half-maximal effect
Procedure, shortened: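 Cells (CHO, stable ADRB2 overexpression) incubated 18-20hr at 37C; compounds added from DMSO; agonist mix (1nM isoproterenol, 100uM IBMX, 25uM Ro-20-1724) added; 0.5hr RT; d2-cAMP and anti-cAMP-cryptate added; 1hr RT; 665/615 nm read.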

[16] = target: D(2) dopamine receptor (Homo sapiens) (UniProt P14416); test: Dopamine D2 receptor (DRD2) small molecule agonists, cell-based qHTS assay (AID 1963594); note: nearly all actives have a fitted effect of over 35% in size
Procedure, shortened: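 cAMP accumulation in DRD2-HEK293 cells measured by HTRF after 1 h detection; compounds added 10 min before NKH477 (200nM […]) forskolin-analogue stimulation, 30 min at room temperature, with Ro20-1724 present at 0.1 mM final.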

[17] = target: D(2) dopamine receptor (Homo sapiens) (UniProt P14416); test: Dopamine D2 receptor (DRD2) small molecule antagonists, cell-based qHTS assay (AID 1963595; active = well fitted inhibition curve with a large enough effect in the signal ratio in the repeat runs, with a control signal flat; the % refers to the signal ratio)
Procedure, shortened: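 HEK293 cells stably expressing DRD2 were preincubated with 0.1 mM Ro20-1724, then with compound for 10 min at room temperature. Cells were stimulated with 200 nM NKH477 plus 12 nM quinpirole for 30 min, and cAMP was read by HTRF.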

[18] = p53 small molecule agonists, cell-based qHTS assay with rat liver microsomes (AID 1963578)
Procedure, shortened: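 Fluorescence from a beta-lactamase reporter under a p53 response element was measured after cells had been incubated 16 h at 37 C with test compound and rat liver microsomes plus NADPH (0.5 mg/mL final each).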

[19] = p53 small molecule agonists, cell-based qHTS assay with human liver microsomes: qHTS cell viability counter screen (AID 1963579); note: nearly all actives have a fitted effect of over 45% in size
Procedure, shortened: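 Seed p53RE-bla cells at 4,000 per well; incubate 5 h at 37 C; add compound, human liver microsomes and NADPH; incubate 16 h at 37 C; add CellTiter-Glo; after 30 min at room temperature, read luminescence.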

[20] = target: Beta-2 adrenergic receptor (Homo sapiens) (UniProt P07550); test: Adrenergic beta2 receptor (ADRB2) small molecule agonists, cell-based qHTS assay (AID 1963593);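 note: CHO cells stably overexpressing human ADRB2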
Procedure, shortened: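 CHO cells stably over-expressing ADRB2 were plated overnight at 37C, then dosed with compounds plus a stimulation mix containing 100uM IBMX and 25uM Ro-20-1724 for 0.5hr at room temperature. cAMP was measured by HTRF competition, 1hr.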

Measured: Potency

Chain of Muscarinic acetylcholine receptor M1 (Homo sapiens) (P11229 whole entry, looked up): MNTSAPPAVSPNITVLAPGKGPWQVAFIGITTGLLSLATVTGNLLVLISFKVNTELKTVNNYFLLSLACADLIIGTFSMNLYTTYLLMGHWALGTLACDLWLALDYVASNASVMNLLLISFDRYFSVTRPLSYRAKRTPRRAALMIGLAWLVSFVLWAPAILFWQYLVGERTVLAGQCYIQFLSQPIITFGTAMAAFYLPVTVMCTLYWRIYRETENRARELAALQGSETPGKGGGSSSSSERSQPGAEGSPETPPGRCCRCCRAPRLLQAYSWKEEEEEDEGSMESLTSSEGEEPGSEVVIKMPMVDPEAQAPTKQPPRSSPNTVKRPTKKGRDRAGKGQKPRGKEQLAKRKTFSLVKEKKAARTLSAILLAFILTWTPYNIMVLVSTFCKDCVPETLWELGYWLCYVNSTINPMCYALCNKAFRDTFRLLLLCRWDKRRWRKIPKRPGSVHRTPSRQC
Chain of Beta-2 adrenergic receptor (Homo sapiens) (P07550 whole entry, looked up): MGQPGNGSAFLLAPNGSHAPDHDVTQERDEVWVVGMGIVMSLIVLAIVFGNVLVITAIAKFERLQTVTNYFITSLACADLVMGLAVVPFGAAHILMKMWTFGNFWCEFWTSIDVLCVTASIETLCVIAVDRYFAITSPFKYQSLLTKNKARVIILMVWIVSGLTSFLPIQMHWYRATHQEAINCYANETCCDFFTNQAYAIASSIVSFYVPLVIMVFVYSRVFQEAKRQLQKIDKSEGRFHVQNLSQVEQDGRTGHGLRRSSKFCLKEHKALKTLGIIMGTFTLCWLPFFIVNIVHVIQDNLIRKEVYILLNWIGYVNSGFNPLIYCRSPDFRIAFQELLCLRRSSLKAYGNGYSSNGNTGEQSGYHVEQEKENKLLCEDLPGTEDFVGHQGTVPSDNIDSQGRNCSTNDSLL
Chain of D(2) dopamine receptor (Homo sapiens) (P14416 whole entry, looked up): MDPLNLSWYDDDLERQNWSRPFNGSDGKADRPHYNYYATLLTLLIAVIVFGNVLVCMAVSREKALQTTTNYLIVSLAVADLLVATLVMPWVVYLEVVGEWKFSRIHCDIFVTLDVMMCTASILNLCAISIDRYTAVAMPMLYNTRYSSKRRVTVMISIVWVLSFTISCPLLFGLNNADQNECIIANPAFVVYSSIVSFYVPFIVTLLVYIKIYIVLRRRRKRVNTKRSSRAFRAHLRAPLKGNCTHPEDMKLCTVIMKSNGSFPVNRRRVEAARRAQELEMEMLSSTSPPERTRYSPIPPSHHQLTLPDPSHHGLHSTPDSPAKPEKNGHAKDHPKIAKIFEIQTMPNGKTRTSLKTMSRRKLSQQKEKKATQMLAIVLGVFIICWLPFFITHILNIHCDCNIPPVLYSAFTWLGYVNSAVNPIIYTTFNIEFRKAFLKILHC
Chain of 5-hydroxytryptamine receptor 2A (Homo sapiens) (P28223 whole entry, looked up): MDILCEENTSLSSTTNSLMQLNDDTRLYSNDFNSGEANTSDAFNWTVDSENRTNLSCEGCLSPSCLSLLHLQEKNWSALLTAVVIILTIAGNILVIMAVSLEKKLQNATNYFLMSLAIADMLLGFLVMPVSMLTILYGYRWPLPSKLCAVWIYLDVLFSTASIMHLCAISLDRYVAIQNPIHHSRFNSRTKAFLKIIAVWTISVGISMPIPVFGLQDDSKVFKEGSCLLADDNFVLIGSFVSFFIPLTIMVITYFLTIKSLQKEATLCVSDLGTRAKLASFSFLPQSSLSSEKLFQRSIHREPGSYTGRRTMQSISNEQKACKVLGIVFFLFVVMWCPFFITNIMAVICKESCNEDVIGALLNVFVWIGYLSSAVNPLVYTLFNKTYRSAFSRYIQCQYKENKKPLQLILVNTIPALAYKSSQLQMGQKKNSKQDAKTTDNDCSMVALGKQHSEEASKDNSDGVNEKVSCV
Chain of Gonadotropin-releasing hormone receptor (Homo sapiens) (P30968 whole entry, looked up): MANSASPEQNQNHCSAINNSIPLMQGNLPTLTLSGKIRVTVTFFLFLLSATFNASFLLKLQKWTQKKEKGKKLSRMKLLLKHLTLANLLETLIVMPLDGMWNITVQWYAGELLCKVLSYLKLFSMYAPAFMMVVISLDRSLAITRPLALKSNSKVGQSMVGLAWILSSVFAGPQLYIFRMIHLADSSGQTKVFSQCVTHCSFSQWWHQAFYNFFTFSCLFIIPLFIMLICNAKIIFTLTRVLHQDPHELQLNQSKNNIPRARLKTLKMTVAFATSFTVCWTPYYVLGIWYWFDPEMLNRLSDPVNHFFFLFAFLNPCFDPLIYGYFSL
Chain of KiSS-1 receptor (Homo sapiens) (Q969F8 whole entry, looked up): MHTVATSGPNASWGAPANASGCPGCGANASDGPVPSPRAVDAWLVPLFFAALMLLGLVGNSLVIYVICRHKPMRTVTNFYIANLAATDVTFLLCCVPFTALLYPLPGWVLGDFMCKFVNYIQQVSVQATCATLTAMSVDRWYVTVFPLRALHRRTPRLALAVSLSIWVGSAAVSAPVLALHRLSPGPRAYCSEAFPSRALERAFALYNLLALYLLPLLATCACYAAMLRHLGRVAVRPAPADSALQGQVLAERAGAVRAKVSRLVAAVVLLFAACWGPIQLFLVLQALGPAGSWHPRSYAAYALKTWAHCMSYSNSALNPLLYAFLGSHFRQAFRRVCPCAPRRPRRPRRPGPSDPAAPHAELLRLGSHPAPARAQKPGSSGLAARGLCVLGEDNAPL

CCN(CCN)c1cccc(C)c1
active: [9] 0.53 µM | [10] 393 nM and 776 nM | [15] 24.6 µM
not listed: [18] | [19] | [20]
inactive: all other assays above

CC(=O)CCc1ccccc1
not listed: [5] | [10]
inactive: all other assays above

O=c1n(CC2CO2)c(=O)n(CC2CO2)c(=O)n1CC1CO1 (stereo not drawn)
active: [2] 60.8 µM and 68.6 µM | [8] 18.1 µM and 20.4 µM
not listed: [5] | [10] | [13] | [14] | [20]
inactive: all other assays above

Cc1ccc(N)c(S(=O)(=O)O)c1
not listed: [5] | [17] | [20]
inactive: all other assays above

COc1ccc(NC(C)=O)cc1N
not listed: [6] | [8] | [10] | [12] | [18] | [20]
inactive: all other assays above

CC(=O)O[C@]1(C(C)=O)CC[C@H]2[C@@H]3C=C(Cl)C4=CC(=O)[C@@H]5C[C@@H]5[C@]4(C)[C@H]3CC[C@@]21C
not listed: [8] | [9] | [10] | [11] | [12] | [13] | [14] | [18]
inactive: all other assays above

O=C(O)CS
inactive and 61.6 µM (active): [2]
not listed: [6] | [8] | [18]
inactive: all other assays above

COCCCN
not listed: [5] | [12] | [16]
inactive: all other assays above

O=C1NC(=O)C(c2ccccc2)(c2ccccc2)N1
not listed: [6] | [8] | [9] | [10] | [11] | [12] | [15] | [18]
inactive: all other assays above

CC1=CC[C@H]2C[C@@H]1C2(C)C
not listed: [6] | [8] | [14] | [16] | [18] | [20]
inactive: all other assays above

c1ccc2c(c1)[nH]c1ccccc12
not listed: [5] | [20]
inactive: all other assays above

Cc1cc(Cc2ccc(N)c(C)c2)ccc1N
not listed: [5] | [13]
inactive: all other assays above

C=Cc1ccc(C)cc1
not listed: [5]
inactive: all other assays above
